Assay results taken from PubChem BioAssay (EPA / NIEHS).
Activity calls are given as the source filed them. The calls were made as follows: active = hit-call score of the fitted dose curve at least 0.9, where 1 is the maximum; inactive = score below 0.9.

Key:
Conditions in all cases: mRNA level, 48 h; actives raise or lower the signal
[1] = read-out: Interleukin 6 Receptor (IL6R), IL6R (gene 3570); assay: LTEA_HepaRG_IL6R: Life Technologies and Expression Analysis (LTEA) Assay for Interleukin 6 Receptor (IL6R) using HepaRG (AID 2283510)
Procedure, shortened: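 Cells were thawed, plated and cultured 48 h, then medium was changed to serum-free induction medium. Chemicals were added in duplicate (100 uM top, half-log steps, 0.5% DMSO) for 48 h. Lysates were analyzed by qRT-PCR for IL6R expression.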

[2] = read-out: Potassium channel subfamily K member 1 (KCNK1), KCNK1 (gene 3775); assay: LTEA_HepaRG_KCNK1: Life Technologies and Expression Analysis (LTEA) Assay for Potassium channel subfamily K member 1 (KCNK1) using HepaRG (AID 2283511)
Procedure, shortened: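 HepaRG, 48 h exposure, 8-pt half-log series top 100 uM, 0.5% DMSO vehicle, duplicates. Readout: KCNK1 transcript by qRT-PCR (Fluidigm array), housekeeping-normalized; bidirectional curve fit relative to DMSO baseline.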

[3] = read-out: Keratin 19 (KRT19), KRT19 (gene 3880); assay: LTEA_HepaRG_KRT19: Life Technologies and Expression Analysis (LTEA) Assay for Keratin 19 (KRT19) using HepaRG (AID 2283512)
Procedure, shortened: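 Differentiated HepaRG cells in serum-free induction medium, exposed 48 h in duplicate to 8 half-log concentrations up to 100 uM in 0.5% DMSO. KRT19 mRNA by qRT-PCR, normalized to ACTB, GAPDH, POLR2A; bidirectional fit vs DMSO.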

[4] = read-out: JUN Transcription Factor, JUN (gene 3725); assay: LTEA_HepaRG_JUN: Life Technologies and Expression Analysis (LTEA) Assay for JUN Transcription Factor using HepaRG (AID 2283513)
Procedure, shortened: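 Read-out is JUN transcript level by TaqMan qRT-PCR, normalized to ACTB, GAPDH and POLR2A, after 48 h chemical treatment of HepaRG cells. Concentration-response spanned eight half-log points up to 100 uM in 0.5% DMSO.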

[5] = read-out: Lipase C (LIPC), LIPC (gene 3990); assay: LTEA_HepaRG_LIPC: Life Technologies and Expression Analysis (LTEA) Assay for Lipase C (LIPC) using HepaRG (AID 2283514)
Procedure, shortened: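 HepaRG, 48 h exposure, 8-pt half-log series from 100 uM in 0.5% DMSO, duplicates. Readout: LIPC mRNA by Fluidigm qRT-PCR, housekeeping-normalized (ACTB/GAPDH/POLR2A). Gain or loss fitted bidirectionally against DMSO baseline.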

[6] = read-out: Lipoprotein lipase (LPL), LPL (gene 4023); assay: LTEA_HepaRG_LPL: Life Technologies and Expression Analysis (LTEA) Assay for Lipoprotein lipase (LPL) using HepaRG (AID 2283515)
Procedure, shortened: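 HepaRG, 48 h exposure, 8-pt half-log dilutions from 100 uM, 0.5% DMSO vehicle, duplicates; qRT-PCR (Fluidigm array) of LPL mRNA vs housekeeping genes; bidirectional curve fit relative to DMSO baseline.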

[7] = read-out: MicroRNA 122 (MIR122), gene 406906; assay: LTEA_HepaRG_MIR122: Life Technologies and Expression Analysis (LTEA) Assay for MicroRNA 122 (MIR122) using HepaRG (AID 2283516); also: the transcript read is the microRNA miR-122
Procedure, shortened: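 Human liver HepaRG cultures receive test chemicals for 48 h at eight half-log concentrations from 100 uM. Expression is quantified by qRT-PCR with ACTB/GAPDH/POLR2A normalization and fitted bidirectionally against 0.5% DMSO.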

[8] = read-out: matrix metalloproteinase-10 (MMP10), MMP10 (gene 4319); assay: LTEA_HepaRG_MMP10: Life Technologies and Expression Analysis (LTEA) Assay for matrix metalloproteinase-10 (MMP10) using HepaRG (AID 2283517)
Procedure, shortened: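 Transcript levels come from Fluidigm qRT-PCR normalized to three housekeeping genes, with curves fitted bidirectionally against 0.5% DMSO. Human HepaRG cells were dosed for 48 hours at concentrations up to 100 uM.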

MYC, MYC (gene 4609) = assay: LTEA_HepaRG_MYC: Life Technologies and Expression Analysis (LTEA) Assay for MYC using HepaRG (AID 2283518)
Procedure, shortened: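 Differentiated HepaRG cells exposed 48 h in serum-free induction medium to 8 concentrations (top 100 uM, half-log steps; 0.5% DMSO), duplicate. MYC mRNA measured by Fluidigm qRT-PCR, normalized to ACTB, GAPDH, POLR2A; bidirectional fit versus DMSO.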

[9] = read-out: matrix metalloproteinase-3 (MMP3), MMP3 (gene 4314); assay: LTEA_HepaRG_MMP3: Life Technologies and Expression Analysis (LTEA) Assay for matrix metalloproteinase-3 (MMP3) using HepaRG (AID 2283519)
Procedure, shortened: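 qRT-PCR read-out of MMP3 mRNA (normalised to three housekeeping genes) in HepaRG liver cells after 48 h chemical exposure; 8-point half-log series, top 100 uM, 0.5% DMSO vehicle. Bidirectional curve fitting against DMSO baseline.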

[10] = read-out: Nuclear factor NF-kappa-B p105 subunit (Homo sapiens) (UniProt P19838); assay: LTEA_HepaRG_NFKB1: Life Technologies and Expression Analysis (LTEA) Assay for Nuclear Factor Kappa B Subunit 1 (NFKB1) using HepaRG (AID 2283521);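 also: differentiated human HepaRG liver cells in serum-free induction medium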
Procedure, shortened: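 NFKB1 transcript was measured by TaqMan qRT-PCR on Fluidigm arrays, normalised to three housekeeping genes and fitted in both directions against 0.5% DMSO. HepaRG cells were dosed in duplicate for 48 h in serum-free induction medium, eight half-log steps from 100 uM.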

[11] = read-out: Protein phosphatase 2A (PPP2R4), PTPA (gene 5524); assay: LTEA_HepaRG_PPP2R4: Life Technologies and Expression Analysis (LTEA) Assay for Protein phosphatase 2A (PPP2R4) using HepaRG (AID 2283522)
Procedure, shortened: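 Cells were plated, cultured 48 h, switched to serum-free induction medium, then dosed for 48 h (8 points, max 100 uM, 0.5% DMSO). RNA was isolated and PPP2R4 expression measured by TaqMan qRT-PCR.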

[12] = read-out: Phosphatase and tensin (PTEN), PTEN (gene 5728); assay: LTEA_HepaRG_PTEN: Life Technologies and Expression Analysis (LTEA) Assay for Phosphatase and tensin (PTEN) using HepaRG (AID 2283523)
Procedure, shortened: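 HepaRG, 48 h exposure, 8-pt half-log series from 100 uM top, 0.5% DMSO vehicle, duplicates. Readout: Fluidigm qRT-PCR of PTEN transcript; housekeeping normalization (ACTB, GAPDH, POLR2A). Gain or loss fitted relative to DMSO baseline.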

[13] = read-out: solute carrier (SLC22A1), SLC22A1 (gene 6580); assay: LTEA_HepaRG_SLC22A1: Life Technologies and Expression Analysis (LTEA) Assay for solute carrier (SLC22A1) using HepaRG (AID 2283524)
Procedure, shortened: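 qRT-PCR readout (TaqMan, Fluidigm arrays) of SLC22A1 transcript, normalized to three housekeeping genes; bidirectional curve fit relative to 0.5% DMSO vehicle. Differentiated human HepaRG cells, 48 h chemical exposure, top concentration 100 uM, half-log steps, eight points.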

[14] = read-out: Pyruvate Dehydrogenase Kinase 4 (PDK4), PDK4 (gene 5166); assay: LTEA_HepaRG_PDK4: Life Technologies and Expression Analysis (LTEA) Assay for Pyruvate Dehydrogenase Kinase 4 (PDK4) using HepaRG (AID 2283525)
Procedure, shortened: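 HepaRG (human liver line), 48 h chemical exposure, 8-pt half-log CRC top 100 uM, 0.5% DMSO vehicle, duplicates. Readout: TaqMan qRT-PCR of PDK4 mRNA, housekeeping-normalized; gain/loss fit relative to DMSO baseline.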

[15] = read-out: NAD(P)H dehydrogenase [quinone] 1 (NQO1), NQO1 (gene 1728); assay: LTEA_HepaRG_NQO1: Life Technologies and Expression Analysis (LTEA) Assay for NAD(P)H dehydrogenase [quinone] 1 (NQO1) using HepaRG (AID 2283526)
Procedure, shortened: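 Transcript induction or suppression is quantified by qRT-PCR in human HepaRG liver cells dosed for 48 hours. Eight half-log concentrations topping at 100 uM are used, with 0.5% DMSO as vehicle and baseline.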

[16] = read-out: Nuclear factor erythroid 2-related factor 2 (Homo sapiens) (UniProt Q16236); assay: LTEA_HepaRG_NFE2L2: Life Technologies and Expression Analysis (LTEA) Assay for Nuclear factor erythroid 2-related factor 2 (NFE2L2) Transcription Factor using HepaRG (AID 2283527)
Procedure, shortened: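 HepaRG, 48 h dosing, 8-pt half-log series from 100 uM in 0.5% DMSO, duplicates. Read-out: NFE2L2 mRNA by qRT-PCR (ACTB/GAPDH/POLR2A normalization). Bidirectional curve fit vs DMSO baseline.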

[17] = read-out: succinate dehydrogenase complex iron sulfur subunit B (SDHB), SDHB (gene 6390); assay: LTEA_HepaRG_SDHB: Life Technologies and Expression Analysis (LTEA) Assay for succinate dehydrogenase complex iron sulfur subunit B (SDHB) using HepaRG (AID 2283528)
Procedure, shortened: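 SDHB transcript level read by TaqMan qRT-PCR, housekeeping-normalised (ACTB, GAPDH, POLR2A), after 48 h chemical treatment of plated HepaRG cells; eight concentrations top 100 uM, half-log steps, 0.5% DMSO, duplicates; fitted both directions against DMSO.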

[18] = read-out: Signal transducer and activator of transcription 3 (Homo sapiens) (UniProt P40763); assay: LTEA_HepaRG_STAT3: Life Technologies and Expression Analysis (LTEA) Assay for Signal transducer and activator of transcription (STAT3) using HepaRG (AID 2283529)
Procedure, shortened: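 HepaRG, 48 h exposure, 8-pt half-log series (top 100 uM), 0.5% DMSO vehicle, duplicates. Readout: STAT3 transcript by Fluidigm qRT-PCR, housekeeping-normalized; bidirectional fit vs DMSO baseline.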

[19] = read-out: Paternally Expressed 10 (PEG10), PEG10 (gene 23089); assay: LTEA_HepaRG_PEG10: Life Technologies and Expression Analysis (LTEA) Assay for Paternally Expressed 10 (PEG10) using HepaRG (AID 2283520);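 as to AC50: PEG10 transcript by qRT-PCR normalised to ACTB GAPDH and POLR2A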
Procedure, shortened: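 Human HepaRG cultures are dosed for 48 h across an eight-point half-log series starting at 100 uM, with 0.5% DMSO as vehicle and baseline. Gain or loss of PEG10 transcript is measured by qRT-PCR and fitted in both directions.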

Measured: AC50

Signal transducer and activator of transcription 3 (Homo sapiens), sequence (P40763 whole entry, looked up): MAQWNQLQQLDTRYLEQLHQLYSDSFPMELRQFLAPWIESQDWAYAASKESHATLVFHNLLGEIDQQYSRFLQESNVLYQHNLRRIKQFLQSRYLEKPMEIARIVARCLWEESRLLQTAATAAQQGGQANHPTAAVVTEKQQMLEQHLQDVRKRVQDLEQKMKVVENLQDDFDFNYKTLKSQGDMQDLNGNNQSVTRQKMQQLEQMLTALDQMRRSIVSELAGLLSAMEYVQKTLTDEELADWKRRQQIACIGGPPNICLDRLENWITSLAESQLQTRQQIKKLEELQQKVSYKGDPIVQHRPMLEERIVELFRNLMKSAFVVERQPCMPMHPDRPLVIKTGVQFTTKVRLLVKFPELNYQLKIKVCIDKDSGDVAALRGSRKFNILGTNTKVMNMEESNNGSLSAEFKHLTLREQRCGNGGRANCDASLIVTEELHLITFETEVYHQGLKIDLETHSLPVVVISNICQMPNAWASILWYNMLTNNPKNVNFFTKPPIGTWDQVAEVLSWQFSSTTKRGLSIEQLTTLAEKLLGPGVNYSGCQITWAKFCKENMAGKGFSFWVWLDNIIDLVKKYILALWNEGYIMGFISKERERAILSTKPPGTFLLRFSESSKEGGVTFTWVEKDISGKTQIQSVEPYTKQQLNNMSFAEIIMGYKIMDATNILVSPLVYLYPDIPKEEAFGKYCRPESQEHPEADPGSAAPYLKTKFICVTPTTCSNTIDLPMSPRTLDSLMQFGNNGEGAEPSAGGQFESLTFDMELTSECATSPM
Nuclear factor erythroid 2-related factor 2 (Homo sapiens), sequence (Q16236 whole entry, looked up): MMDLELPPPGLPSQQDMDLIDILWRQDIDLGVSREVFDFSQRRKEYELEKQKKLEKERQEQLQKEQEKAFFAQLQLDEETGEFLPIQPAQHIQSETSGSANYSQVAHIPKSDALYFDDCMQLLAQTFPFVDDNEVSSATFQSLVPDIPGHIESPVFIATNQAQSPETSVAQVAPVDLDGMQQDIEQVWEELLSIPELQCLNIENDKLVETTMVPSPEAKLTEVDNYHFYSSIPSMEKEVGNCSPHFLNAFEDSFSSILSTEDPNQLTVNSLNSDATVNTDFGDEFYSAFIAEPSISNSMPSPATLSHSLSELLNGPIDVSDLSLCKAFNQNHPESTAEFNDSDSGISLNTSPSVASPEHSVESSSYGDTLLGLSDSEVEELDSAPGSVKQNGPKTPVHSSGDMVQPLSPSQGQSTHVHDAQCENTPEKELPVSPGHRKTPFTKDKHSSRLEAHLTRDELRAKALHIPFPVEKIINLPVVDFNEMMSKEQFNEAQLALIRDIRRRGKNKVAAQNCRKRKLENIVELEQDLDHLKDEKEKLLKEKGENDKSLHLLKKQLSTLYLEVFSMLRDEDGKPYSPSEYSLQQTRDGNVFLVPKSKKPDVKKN
Nuclear factor NF-kappa-B p105 subunit (Homo sapiens), sequence (P19838 whole entry, looked up): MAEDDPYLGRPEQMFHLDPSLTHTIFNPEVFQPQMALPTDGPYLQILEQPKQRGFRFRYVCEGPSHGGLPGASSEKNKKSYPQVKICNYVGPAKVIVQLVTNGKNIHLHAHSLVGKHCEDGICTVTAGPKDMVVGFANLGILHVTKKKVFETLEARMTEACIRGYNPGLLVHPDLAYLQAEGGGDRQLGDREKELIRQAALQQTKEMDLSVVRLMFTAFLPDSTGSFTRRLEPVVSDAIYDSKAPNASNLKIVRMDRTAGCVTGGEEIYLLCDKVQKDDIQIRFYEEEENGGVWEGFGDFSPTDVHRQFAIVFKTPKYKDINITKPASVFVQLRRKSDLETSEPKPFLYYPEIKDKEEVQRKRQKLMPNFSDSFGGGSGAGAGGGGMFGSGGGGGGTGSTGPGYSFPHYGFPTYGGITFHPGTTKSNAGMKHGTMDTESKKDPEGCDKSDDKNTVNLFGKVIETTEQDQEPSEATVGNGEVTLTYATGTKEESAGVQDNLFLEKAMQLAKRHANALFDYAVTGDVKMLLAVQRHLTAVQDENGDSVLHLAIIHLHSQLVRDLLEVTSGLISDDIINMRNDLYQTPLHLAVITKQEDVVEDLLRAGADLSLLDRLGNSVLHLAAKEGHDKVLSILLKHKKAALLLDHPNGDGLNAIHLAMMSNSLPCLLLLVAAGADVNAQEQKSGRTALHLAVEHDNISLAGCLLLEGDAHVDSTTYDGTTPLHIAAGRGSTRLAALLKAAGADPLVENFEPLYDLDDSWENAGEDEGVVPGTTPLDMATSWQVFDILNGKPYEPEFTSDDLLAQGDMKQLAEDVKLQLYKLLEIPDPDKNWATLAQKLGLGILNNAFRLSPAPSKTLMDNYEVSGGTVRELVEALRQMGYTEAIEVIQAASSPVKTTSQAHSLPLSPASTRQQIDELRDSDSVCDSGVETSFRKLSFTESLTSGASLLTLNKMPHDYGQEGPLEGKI

c1ccc2c(c1)-c1cccc3cccc-2c13
inactive: [1] | [2] | [3] | [4] | [5] | [6] | [7] | [8] | MYC, MYC (gene 4609) | [9] | [10] | [11] | [12] | [13] | [14] | [15] | [16] | [17] | [18]

O=C1CCCO1
inactive: [1] | [2] | [3] | [4] | [5] | [7] | [8] | MYC, MYC (gene 4609) | [19] | [11] | [13] | [14] | [16] | [17] | [18]
active: [6] 50 µM | [9] 83.1 µM | [12] 82.9 µM

ClCCOCCCl
inactive: [1] | [2] | [3] | [4] | [5] | [6] | [7] | [8] | MYC, MYC (gene 4609) | [9] | [10] | [11] | [12] | [13] | [14] | [15] | [16] | [17] | [18]

CS(=O)(=O)NC(=O)c1cc(Oc2ccc(C(F)(F)F)cc2Cl)ccc1[N+](=O)[O-]
inactive: [1] | [2] | [3] | [4] | [5] | [6] | [7] | [8] | MYC, MYC (gene 4609) | [9] | [11] | [12] | [13] | [15] | [16] | [17] | [18]
active: [19] 31 µM | [14] 16 µM
